Most compounds without a hit are left out; they make up all but 19% or so of the library.
ELG1 DNA repair – qHTS screen for small molecules that inhibit ELG1-dependent DNA repair in human embryonic kidney (HEK293T) cells expressing luciferase-tagged ELG1. 330,000 compounds, 2.3% hits. HEK293T ELG1-luciferase reporter, luminescence, 16 h; DNA damage induced by 5-fluorouridine. Potency, µM (highest dose often 46.1 µM), for inactives: at the top dose activity change, negative = inhibition, actives largely listed as inhibitors; note: potency is the fitted concentration of half-maximal effect; nearly all actives have a fitted effect of over 55% in size
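Overnight (16 hr) co-exposure of 2,000 cells/well to 5-fluorouridine and compound at 37 °C preceded detection. Luciferase was quantified via ONE-Glo luminescence; loss of signal denotes inhibition.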
DT40 TDP1 no CPT – qHTS for Inhibitors of human tyrosyl-DNA phosphodiesterase 1 (TDP1): qHTS in cells in absence of CPT. 420,000 compounds, 15% hits. DT40 Tdp1-/- hTDP1 cells, no CPT, ATP luminescence, 48 h. AID 686978, 2013. Potency, µM (series often up to 46.2 µM), for inactives: at the top dose activity change, negative = growth inhibition, most hits filed as inhibitors; note: potency is the fitted concentration of half-maximal effect; nearly all actives have a fitted effect of over 55% in size
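Camptothecin absent (DMSO only). Human TDP1-complemented DT40 knockout cells, 400 cells/well, 37 °C for minimum 48 hr; ATP measured via CellTiter-Glo, 30 min dark incubation, luminescence.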
HT1080NT lethal – qHTS for induction of synthetic lethality in tumor cells producing 2HG: qHTS for the HT-1080-NT fibrosarcoma cell line; Potency, µM (highest dose often 46.1 µM), for inactives: at the highest dose activity, negative = less viability, hits mostly cytotoxic; HT-1080-NT fibrosarcoma viability, CellTiter-Glo ATP luminescence, 48 h; 360,000 compounds, 1.6% hits; AID 686970, 2013;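 note: NT is the 2HG producing partner of a matched IDH1 knockdown line; potency is the fitted concentration of half-maximal effect; 0% = DMSO-treated cells and -100% = media-only wells without cells; nearly all actives have a fitted effect of over 55% in size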
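750 cells/well, RPMI + 5% FBS; 2 h settle, compound pin-transfer, 48 h at 37 degrees C. CellTiter-Glo 10 min RT, luminescence. Normalized to DMSO and media-only wells.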
HT1080 IDH1KD tx – qHTS for induction of synthetic lethality in tumor cells producing 2HG: qHTS for the HT-1080-IDH1KD cell line; HT-1080 IDH1 knockdown viability, ATP luminescence, 48 h; Potency, µM (top dose mostly 46.1 µM), for the others: at the highest dose activity, negative = toxicity, usual class: cytotoxic; 360,000 compounds, 2% hits; AID 686971, 2013;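 note: potency is the fitted concentration of half-maximal effect; 0% = DMSO wells and -100% = cell-free medium wells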
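In this qHTS, HT-1080 cells depleted of IDH1 are exposed for 48 h at 37 °C to compound titrations. Toxicity is scored from CellTiter-Glo luminescence, with DMSO as full viability and medium alone as none.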
DT40 TDP1 CPT – qHTS for Inhibitors of human tyrosyl-DNA phosphodiesterase 1 (TDP1): qHTS in cells in presence of CPT | chicken DT40 Tdp1-/-;hTDP1 cells + 20 nM CPT, ATP luminescence, 48 h | 420,000 compounds, 12% hits | Potency, µM (top dose mostly 46.2 µM), for the others: at the top dose activity change, negative = growth inhibition, usual class: inhibitors; note: potency is the fitted concentration of half-maximal effect; nearly all actives have a fitted effect of over 55% in size
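Chicken DT40 Tdp1-/- cells stably complemented with human TDP1 were seeded at 400 cells/well in medium containing 20 nM camptothecin, exposed to pin-transferred compounds, and grown at 37 °C for at least 48 hr. Viability was read as ATP luminescence.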
IL-1B inflam inh – qHTS for Inhibitors of Inflammasome Signaling: IL-1-beta AlphaLISA Primary Screen. activity change, % at 57.5 µM. 360,000 compounds, 4.7% hits. THP-1 LPS/ATP IL-1B secretion, AlphaLISA, 16 h; active compounds read low; in the data active = activity change below about -50%; inconclusive = mostly about -30% to -49%
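Secreted IL-1B measured by AlphaLISA bead assay after 16 h compound exposure of THP-1 cells; compounds (final up to 57.5 uM) added 1 h before LPS (250 ng/mL) and ATP (1.25 mM) stimulation; lower signal means less secretion.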
* = called active by the depositor; ! = not active in a repeat. Unless noted, calls come from the whole dose curve; as a rule, active = well fitted curve in the direction sought with a large enough effect; inconclusive = small, poorly fitted or top-dose-only effect, or another doubt; inactive = no such curve, though single readings can be large; an effect the other way counts as inactive or inconclusive. Unless noted, % is set by controls: 0 for no effect and ±100 for the full control effect.

How did CC(/C=N/NC(=O)c1cc(-c2ccncc2)nc2ccccc12)=C\c1ccco1 do in these assays?
ELG1 DNA repair: inconclusive; DT40 TDP1 no CPT: 3.7µM*; HT1080NT lethal: 0.89µM*; HT1080 IDH1KD tx: 1µM*; DT40 TDP1 CPT: 2.6µM*; IL-1B inflam inh: 10

What do the screens show for `O=C(C1CCN(S(=O)(=O)c2ccc(Br)s2)CC1)N1CCN(c2ccc(F)cc2)CC1`?
DT40 TDP1 no CPT: 21µM*; DT40 TDP1 CPT: inconclusive

Results for COc1cc([C@@H]2c3cc4c(cc3[C@@H](O)[C@H]3COC(=O)[C@H]23)OCO4)cc(OC)c1O ?
DT40 TDP1 no CPT: 0.11µM*; DT40 TDP1 CPT: 0.1µM*

How did Cc1cccc(OP(=O)(Nc2ccc(F)cc2)Oc2cccc(C)c2)c1 do in these assays?
ELG1 DNA repair: inconclusive; DT40 TDP1 no CPT: inconclusive; HT1080NT lethal: 23µM*; HT1080 IDH1KD tx: inconclusive; DT40 TDP1 CPT: -28%; IL-1B inflam inh: -72*

What do the screens show for `CCOCCSc1nc2c(c(-c3cccs3)c1C#N)CC/C2=C/c1cccs1`?
ELG1 DNA repair: -16%; DT40 TDP1 no CPT: inconclusive; HT1080NT lethal: -16%; HT1080 IDH1KD tx: -38%; DT40 TDP1 CPT: inconclusive; IL-1B inflam inh: 15

What do the screens show for `COc1cccc(-n2c(C)nc3ccccc3c2=O)c1`?
ELG1 DNA repair: 17%; DT40 TDP1 no CPT: -12%; HT1080NT lethal: -9%; HT1080 IDH1KD tx: -1%; DT40 TDP1 CPT: -29%; IL-1B inflam inh: 23

How did CCCNC(=O)N1[C@H]2CC[C@@H]1C(C(=O)OC)=C(c1cccc(C#N)c1)C2 do in these assays?
ELG1 DNA repair: inconclusive; DT40 TDP1 no CPT: -4%; HT1080NT lethal: 14%; HT1080 IDH1KD tx: 1%; DT40 TDP1 CPT: -14%; IL-1B inflam inh: -8

What do the screens show for `CC[C@]1(O)CC(O[C@@H]2CC(N(C)C)C(O)C(C)O2)c2c(cc3c(c2O)C(=O)c2c(O)ccc(O)c2C3=O)C1C(=O)OC` (some centres not stated)?
DT40 TDP1 no CPT: 1.3µM*; DT40 TDP1 CPT: 1.5µM*

Results for COc1cc2c(cc1O)CC1c3c(cc(O)c(OC)c3-2)CCN1C (configuration not stated) ?
ELG1 DNA repair: inconclusive; DT40 TDP1 no CPT: -25%; HT1080NT lethal: -6%; HT1080 IDH1KD tx: 0%; DT40 TDP1 CPT: -28%; IL-1B inflam inh: inconclusive

What do the screens show for `CC(=O)OC1CC(OC2C(O)CC(OC3C(O)CC(OC4CCC5(C)C(CCC6C5CC(O)C5(C)C(C7=CC(=O)OC7)CCC65O)C4)OC3C)OC2C)OC(C)C1OC1OC(CO)C(O)C(O)C1O` (configuration not stated)?
DT40 TDP1 no CPT: 0.65µM*; HT1080NT lethal: 0.37µM*; HT1080 IDH1KD tx: 0.21µM*; DT40 TDP1 CPT: 1.3µM*; IL-1B inflam inh: -66*

How did CC(C)C(Br)C(=O)NC(N)=O (configuration not stated) do in these assays?
DT40 TDP1 no CPT: 2%; DT40 TDP1 CPT: 12%

Results for COC(=O)C1=C(c2cccc(OCc3ccccc3)c2)C[C@@H]2CC[C@H]1N2C(=O)NCc1ccc([N+](=O)[O-])cc1 ?
ELG1 DNA repair: -28%; DT40 TDP1 no CPT: 23µM*; HT1080NT lethal: 12%; HT1080 IDH1KD tx: -14%; DT40 TDP1 CPT: 18µM*; IL-1B inflam inh: inconclusive

How did CC(C)(O)C(=O)Nc1ccc([N+](=O)[O-])c(C(F)(F)F)c1 do in these assays?
ELG1 DNA repair: 8%; DT40 TDP1 no CPT: 15µM*; HT1080NT lethal: 13%; HT1080 IDH1KD tx: -6%; DT40 TDP1 CPT: inconclusive; IL-1B inflam inh: 23

Results for O=C(Oc1ccccc1)N1CCC2(CCN(Cc3ccncc3)CC2)CC1 ?
DT40 TDP1 no CPT: inconclusive; DT40 TDP1 CPT: 0%

Results for O=C(CSCc1ccccc1)Nc1ccc2c(c1)OCO2 ?
ELG1 DNA repair: inconclusive; DT40 TDP1 no CPT: -15%; HT1080NT lethal: 4%; HT1080 IDH1KD tx: -3%; DT40 TDP1 CPT: -23%; IL-1B inflam inh: -5

Results for O=C(Nc1ccc(Cl)c(C(F)(F)F)c1)C1CCCN(S(=O)(=O)c2cccc3cccnc23)C1 (configuration not stated) ?
DT40 TDP1 no CPT: 6.5µM*; DT40 TDP1 CPT: 7.3µM*

How did Cc1cccc(-n2c(=O)c3c(c4cc(C)ccc4n3C)n(CC(=O)Nc3ccc(C)c(C)c3)c2=O)c1 do in these assays?
DT40 TDP1 no CPT: inconclusive; DT40 TDP1 CPT: -20%

How did O=S(=O)(NC1CCCCC1)OCC(Cl)(Cl)Cl do in these assays?
ELG1 DNA repair: -1%; DT40 TDP1 no CPT: -25%; HT1080NT lethal: -1%; HT1080 IDH1KD tx: -5%; DT40 TDP1 CPT: -8%; IL-1B inflam inh: 7

How did Fc1ccccc1CCNCc1cccc2ccccc12 do in these assays?
ELG1 DNA repair: 10%; DT40 TDP1 no CPT: inconclusive; HT1080NT lethal: inconclusive; HT1080 IDH1KD tx: inconclusive; DT40 TDP1 CPT: inconclusive; IL-1B inflam inh: -21

Results for Cc1cc(N2CCCCC2)nc2ccc(NC(=O)/C=C/c3ccc(OC(C)C)cc3)cc12 ?
DT40 TDP1 no CPT: 7.3µM*; DT40 TDP1 CPT: 9.2µM*

Bioassay records: PubChem, National Center for Advancing Translational Sciences (NCATS)
